From PubChem BioAssay AID1159580 (chemical genetic matrix, 2015)
Among all 5,500 compounds or so, about 2,000 (36%) were called active. Not shown: some 18% with an inconclusive outcome. Rule as the data show it: active = normalized growth mostly below about 0.91 (no sharp cut-off); inconclusive = no clear call, values can overlap the other calls; inactive = mostly above about 0.92. The list shows a part of the results. Where a SMILES comes first, the peptide text is derived from it. Side-chain parts run from the residue outwards. [ ]: non-standard residue; d: D form. The star is where a group is joined. X1 = CCC(C)C(N)C1=NC(C(=O)*)CS1; Orn = NCCC[CH](N)C(=O)O

Assay: chemical genetic growth profiling, strain panel (AID 1159580);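 also: tested at 20 µM; growth read once vehicle control cultures reached saturation at 30 °C; 1 = growth at the plate median or of vehicle wells; lower values mean less growth of the strain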
Conditions: growth OD

Measured: normalized growth

CCC(C)C(N)C1=NC(C(=O)NC(CC(C)C)C(=O)NC(CCC(=O)O)C(=O)NC(C(=O)NCCCCC2NC(=O)C(CC(N)=O)NC(=O)C(CC(=O)O)NC(=O)C(Cc3cnc[nH]3)NC(=O)C(Cc3ccccc3)NC(=O)C(C(C)CC)NC(=O)C(CCCN)NC2=O)C(C)CC)CS1 (stereo not drawn) (cyclo(DNK([Ile-Glu-Leu-X1])[Orn]IFH); configuration not given here)
inactive: S. cerevisiae deletion strains, locus YJR075W, strain HOC1, hits give low values 0.986 | S. cerevisiae deletion strains, locus YKL009W, strain mrt4, hits give low values 0.974 | S. cerevisiae deletion strains, locus YKL068W, hits give low values 0.995 | S. cerevisiae deletion strains, locus YKL085W, strain MDH1 (second series), hits give low values 0.966 | S. cerevisiae deletion strains, locus YKL085W, strain MDH1, hits give low values 0.966 | S. cerevisiae deletion strains, locus YKL160W, strain elf1, hits give low values 1.02 | S. cerevisiae deletion strains, locus YKL190W, strain CNB1, hits give low values 0.996 | S. cerevisiae deletion strains, locus YKR001C, strain vps1, hits give low values 1.01 | S. cerevisiae deletion strains, locus YKR026C, strain gcn3, hits give low values 1.05 | S. cerevisiae deletion strains, locus YKR091W, strain srl3, hits give low values 0.973 | S. cerevisiae deletion strains, locus YLL001W, strain dnm1, hits give low values 1.04 | S. cerevisiae deletion strains, locus YLL026W, hits give low values 1.01 | S. cerevisiae deletion strains, locus YLL041C, strain sdh2, hits give low values 1.01 | S. cerevisiae deletion strains, locus YLR027C, strain aat2, hits give low values 1.01 | S. cerevisiae deletion strains, locus YLR039C, strain RIC1, hits give low values 1.06 | S. cerevisiae deletion strains, locus YLR058C, strain SHM2, hits give low values 0.994 | S. cerevisiae deletion strains, locus YLR102C, strain apc9, hits give low values 1.01 | S. cerevisiae deletion strains, locus YLR113W, strain HOG1, hits give low values 1.05 | S. cerevisiae deletion strains, locus YLR221C, strain rsa3, hits give low values 1.01 | S. cerevisiae deletion strains, locus YLR258W, strain gsy2, hits give low values 0.993 | S. cerevisiae deletion strains, locus YLR262C, strain YPT6 (second series), hits give low values 1.01 | S. cerevisiae deletion strains, locus YLR262C, strain YPT6, hits give low values 1.02 | S. cerevisiae deletion strains, locus YLR268W, strain sec22, hits give low values 1.02 | S. cerevisiae deletion strains, locus YLR320W, strain mms22, hits give low values 0.982 | S. cerevisiae deletion strains, locus YLR330W, strain CHS5, hits give low values 1.01 | S. cerevisiae deletion strains, locus YLR342W, strain FKS1 (second series), hits give low values 1.03 | S. cerevisiae deletion strains, locus YLR342W, strain FKS1, hits give low values 1.02 | S. cerevisiae deletion strains, locus YLR357W, strain rsc2, hits give low values 1.07 | S. cerevisiae deletion strains, locus YLR370C, strain arc18, hits give low values 0.999 | S. cerevisiae deletion strains, locus YLR371W, strain rom2, hits give low values 1.02 | S. cerevisiae deletion strains, locus YLR384C, strain iki3, hits give low values 0.993 | S. cerevisiae deletion strains, locus YLR418C, strain cdc73, hits give low values 0.989 | S. cerevisiae deletion strains, locus YML016C, strain PPZ1, hits give low values 0.992 | S. cerevisiae deletion strains, locus YML032C, strain rad52, hits give low values 0.967 | S. cerevisiae deletion strains, locus YML120C, strain ndi1, hits give low values 0.994 | S. cerevisiae deletion strains, locus YML124C, strain tub3, hits give low values 0.981 | S. cerevisiae deletion strains, locus YMR058W, strain fet3, hits give low values 1.02 | S. cerevisiae deletion strains, locus YMR078C, strain ctf18, hits give low values 0.988 | S. cerevisiae deletion strains, locus YMR125W, strain sto1, hits give low values 1.02 | S. cerevisiae deletion strains, locus YMR129W, hits give low values 0.997 | S. cerevisiae deletion strains, locus YMR205C, strain PFK2, hits give low values 0.998 | S. cerevisiae deletion strains, locus YMR223W, strain ubp8, hits give low values 1 | S. cerevisiae deletion strains, locus YMR231W, strain pep5, hits give low values 0.996 | S. cerevisiae deletion strains, locus YMR263W, strain SAP30, hits give low values 1.01 | S. cerevisiae deletion strains, locus YMR307W, strain GAS1, hits give low values 0.955 | S. cerevisiae deletion strains, locus YNL067W, strain RPL9B, hits give low values 1 | S. cerevisiae deletion strains, locus YNL071W, strain lat1, hits give low values 1 | S. cerevisiae deletion strains, locus YNL128W, strain TEP1, hits give low values 0.999 | S. cerevisiae deletion strains, locus YNL153C, strain GIM3, hits give low values 0.992 | S. cerevisiae deletion strains, locus YNL183C, strain NPR1, hits give low values 0.975 | S. cerevisiae deletion strains, locus YNL209W, strain ssb2, hits give low values 0.991 | S. cerevisiae deletion strains, locus YNL233W, strain BNI4, hits give low values 1.01 | S. cerevisiae deletion strains, locus YNL248C, strain rpa49, hits give low values 0.998 | S. cerevisiae deletion strains, locus YNL250W, strain rad50, hits give low values 1.01 | S. cerevisiae deletion strains, locus YNL271C, strain bni1, hits give low values 1.01 | S. cerevisiae deletion strains, locus YNL298W, strain CLA4, hits give low values 0.966 | S. cerevisiae deletion strains, locus YNL307C, strain MCK1, hits give low values 1 | S. cerevisiae deletion strains, locus YNL322C, strain KRE1 (second series), hits give low values 0.994 | S. cerevisiae deletion strains, locus YNR049C, strain mso1, hits give low values 0.995 | S. cerevisiae deletion strains, locus YNR052C, strain pop2, hits give low values 0.992 | S. cerevisiae deletion strains, locus YOL006C, strain TOP1, hits give low values 0.996 | S. cerevisiae deletion strains, locus YOL012C, strain htz1 1.9 | S. cerevisiae deletion strains, locus YOL147C, strain pex11, hits give low values 0.994 | S. cerevisiae deletion strains, locus YOR001W, strain rrp6, hits give low values 1.01 | S. cerevisiae deletion strains, locus YOR061W, strain CKA2, hits give low values 1.01 | S. cerevisiae deletion strains, locus YOR069W, strain VPS5, hits give low values 1 | S. cerevisiae deletion strains, locus YOR070C, strain gyp1, hits give low values 1.01 | S. cerevisiae deletion strains, locus YOR080W, strain dia2, hits give low values 1 | S. cerevisiae deletion strains, locus YOR083W, strain WHI5, hits give low values 1.04 | S. cerevisiae deletion strains, locus YOR106W, strain vam3, hits give low values 1.02 | S. cerevisiae deletion strains, locus YOR136W, strain idh2, hits give low values 1.01 | S. cerevisiae deletion strains, locus YOR144C, strain elg1, hits give low values 0.999 | S. cerevisiae deletion strains, locus YOR184W, strain ser1, hits give low values 1.01 | S. cerevisiae deletion strains, locus YOR231W, strain MKK1, hits give low values 1.03 | S. cerevisiae deletion strains, locus YOR265W, strain rbl2, hits give low values 1.01 | S. cerevisiae deletion strains, locus YOR270C, strain vph1, hits give low values 1 | S. cerevisiae deletion strains, locus YOR290C, strain snf2, hits give low values 0.963 | S. cerevisiae deletion strains, locus YOR316C, strain cot1, hits give low values 1 | S. cerevisiae deletion strains, locus YPL051W, strain arl3, hits give low values 1.04 | S. cerevisiae deletion strains, locus YPL078C, strain atp4, hits give low values 1.02 | S. cerevisiae deletion strains, locus YPL106C, strain sse1, hits give low values 0.976 | S. cerevisiae deletion strains, locus YPL240C, strain hsp82, hits give low values 1 | S. cerevisiae deletion strains, locus YPL256C, strain CLN2, hits give low values 1.02 | S. cerevisiae deletion strains, locus YPR119W, strain clb2, hits give low values 0.993 | S. cerevisiae deletion strains, locus YPR141C, strain kar3, hits give low values 0.994 | S. cerevisiae deletion strains, locus YPR163C, strain tif3, hits give low values 0.995 | S. cerevisiae deletion strains, locus YPR167C, strain met16, hits give low values 0.993 | S. cerevisiae deletion strains, strain wtn01, hits give low values 1.03 | S. cerevisiae strains, strain wild type, hits give low values 0.992
